Results taken from PubChem BioAssay (NCI).
Values joined by “and” are separate entries in the source; they are usually repeats but may differ in a detail not shown here. Equal values may be shown once. This is part of a sample that, as a whole, favours compounds with a hit. Of some 83,000 tested, about 20% had one in any assay.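 Plates (96-well) were seeded with cells, treated with compound at one concentration, and incubated for 48 hours before percent growth was determined.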 Active and inactive are the calls of the source. Rule for the calls: active = growth percent below 10; inactive = the rest.

test system: HL-60(TB) leukemia; assay: NCI-60 one-dose screen, 48 h (100 = growth as untreated, 0 = no growth, -100 = all killed); conditions: 10 µM unless noted

Structure (SMILES)	growth
Nc1ccc(O)c(C(=O)O)c1	89.4% (inactive) and 104% (inactive) and 106% (inactive)
O=C(CSc1nc2sc3c(c2c(=O)n1-c1ccccc1)CCCCC3)N/N=C/c1ccc(F)cc1	110% (inactive)
FC(F)(F)c1cccc(Nc2ccccc2)c1	92.7% (inactive)
COc1ccc(Nc2nc(N/N=C/c3ccc(O)cc3)nc(Nc3ccc([N+](=O)[O-])cc3)n2)cc1	116% (inactive)
O=C(O)c1ccc(OCc2ccccc2)cc1	103% (inactive)
COc1ccc(CN2C(=O)/C(=C\C(=O)c3ccc(OCCN4CCCCC4)cc3)c3ccccc32)cc1	20% (inactive)
COc1cc(Nc2nc(N[C@H]3CCCC[C@@H]3N)nc3cc[nH]c(=O)c23)cc(OC)c1	16.2% (inactive)
CN1C=CN(Cc2ccc(-c3ccccn3)nc2)[CH-]1.CN1C=CN(Cc2ccc(-c3ccccn3)nc2)[CH-]1.[Au+3]	-9.42% (active)
O=C1CC2(O)CSc3nc(=O)cc(n32)N1 (stereo not given)	100% (inactive)
O=C(/C=C/c1ccccc1)c1cccc(OCCCOc2cccc(C(=O)/C=C/c3ccccc3)c2)c1	82.3% (inactive)
C=C(C)[C@@H]1CC[C@]2(CO)CC[C@]3(C)[C@H](CC[C@@H]4[C@@]5(C)CC[C@H](NCO)C(C)(C)[C@@H]5CC[C@]43C)[C@@H]12	-52% (active)
CCOC(=O)CC(S(=O)(=O)c1ccccc1)S(=O)(=O)c1ccccc1	67.9% (inactive)
COC(=O)CCCNS(=O)(=O)c1cc(C(=O)Nc2ccc(NC(=O)c3cc(S(=O)(=O)NCCCC(=O)OC)c(O)c(O)c3O)cc2)c(O)c(O)c1O	68% (inactive)
O=C1OC(=O)C2C1CC=CC2c1ccccc1 (stereo not given)	69.1% (inactive)
CC(C)CC(CC1=CCC2CC1C2(C)C)C1=C(O)C(C)(C)C(=O)C(C)(C)C1=O (stereo not given)	-45.3% (active)
Cc1ccc2oc(=O)cc(-c3nc4ccc([N+](=O)[O-])cc4[nH]3)c2c1	53.1% (inactive)
Cc1ccc(C(=O)Nc2ccc(Cl)cc2C(=O)NCc2ccccc2)cc1	51.9% (inactive)
Cc1ccc(S(=O)(=O)OCCN(CCOS(=O)(=O)c2ccc(C)cc2)c2c[nH]c(=O)[nH]c2=O)cc1	99.2% (inactive)
COc1nc(N(C)O)nc(N(C)O)n1	50.4% (inactive)
COC(=O)C(Sc1ccc(Cl)cc1)C1SC(=S)N(Cc2ccccc2)C1=O (stereo not given)	76.1% (inactive)

Structure (SMILES)	growth
O=c1[nH]c(=S)[nH]n1C(=S)n1[nH]c(=S)[nH]c1=O	99.1% (inactive)
O=C1C(Cl)=C(Nc2ccc(O)cc2)C(=O)N1Cc1ccc(Cl)cc1	32.8% (inactive)
CCOC(=O)c1c(NC(=O)c2ccc(C(C)C)cc2)sc2c(CN(C)C)c(O)ccc12	-34.8% (active)
COc1ccc(C(=O)N2N=C(c3ccc(F)cc3)CC2c2cn(-c3ccccc3)nc2-c2ccccc2)cc1 (stereo not given)	32.5% (inactive)
Cc1cc2c([nH]1)CSc1cc(S(=O)(=O)c3ccccc3)c(=O)[nH]c1-2	27.7% [100 µM] (inactive)
CS(=O)(=O)Nc1ccc(Nc2c3ccccc3nc3cc([N+](=O)[O-])ccc23)cc1	-8.01% (active)
COC(=O)CC[C@@H]1O[C@@H](c2cccc(C(F)(F)F)c2)[C@@H](O)[C@H]1O	105% (inactive)
COc1cc(C(=O)c2ccc3c(c2)OCO3)cc(OC)c1OC	1.04% (active) and 22.6% (inactive)
Nc1nc(-c2cc3ccccc3o2)cc(=O)c(=O)[nH]1	107% (inactive)
Cc1cccc(CO)c1	109% (inactive)
COC(=O)c1cc(-c2ccc(C)cc2)n(C(=O)CSc2nc3sc(C(N)=O)c(C)c3c(=O)n2Cc2ccccc2)n1	106% (inactive)
Cc1cc(-c2ccccc2)c(C)n1Cc1ccc(Cl)cc1	-27.2% (active)
COc1cc(NS(C)(=O)=O)ccc1Cc1c2ccccc2nc2ccccc12	-2.45% (active)
Cn1c2c(Cl)c(Cl)ccc2c2ccn3c(=O)c4ccccc4nc3c21	106% (inactive)
CC(C)CNC(=O)c1ccccc1C(=O)NC1(C(=O)NCC(C)C)CCCC1	92.9% (inactive) and 97.4% (inactive)
c1ccc(-c2ccc3ccccc3c2)cc1	109% (inactive)
NC(=O)c1c(NC(=O)c2ccc(OCC3CCCO3)cc2)sc2c1CCCC2 (stereo not given)	53.8% (inactive)
O=C(Nc1ccc(C(=O)O)c(O)c1)c1ccccc1	99% (inactive) and 105% (inactive)
Cc1cc(CCNC=O)c(C)c2c1sc1ccccc12	91.9% (inactive)
Cn1c(=O)n(-c2ccc(C(C)(C)C#N)cc2)c2c3cc(-c4cnc5ccccc5c4)ccc3ncc21	10.3% (inactive) and -11.9% (active)
